The list is not random: actives were taken first. Their share in the collection is about 2.7%.
KDM5B inhibitor: blocks human KDM5B histone demethylase activity; Q9UGL1; KDM5B demethylase, FDH-coupled NADH fluorescence (FDH is formaldehyde dehydrogenase); Potency, µM (highest dose often 57.7 µM), hits mostly inhibitors; 220,000 compounds, 2.6% hits; AID 1347165; active = well fitted inhibition curve with a large enough effect; inconclusive = small, poorly fitted or top-dose-only effect; inactive = no such curve, though single readings can be large or run the other way; also: nearly all actives have a fitted effect of over 70% in size
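KDM5BΔAP (200 nM final) in 50 mM HEPES pH 7.5, 0.01% Tween-20 was preincubated 10 min at RT with compound over a concentration range. Substrate mix (H3K4me3 12.5 µM, α-KG 25 µM, Fe²⁺, ascorbate, NAD⁺, FDH) was added, and NADH fluorescence change over 30 min gave dose-response curves.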
IP6K1 inh: IP6K1 kinase inhibition. Q92551. IP6K1 kinase, ADP-Glo luminescence, 2 h; stronger effect = lower value. activity change, % (series mostly up to about 58 µM). 140,000 compounds, 0.81% hits; in the data active = activity change below about -25%
Target sequence (Q92551 whole entry, looked up): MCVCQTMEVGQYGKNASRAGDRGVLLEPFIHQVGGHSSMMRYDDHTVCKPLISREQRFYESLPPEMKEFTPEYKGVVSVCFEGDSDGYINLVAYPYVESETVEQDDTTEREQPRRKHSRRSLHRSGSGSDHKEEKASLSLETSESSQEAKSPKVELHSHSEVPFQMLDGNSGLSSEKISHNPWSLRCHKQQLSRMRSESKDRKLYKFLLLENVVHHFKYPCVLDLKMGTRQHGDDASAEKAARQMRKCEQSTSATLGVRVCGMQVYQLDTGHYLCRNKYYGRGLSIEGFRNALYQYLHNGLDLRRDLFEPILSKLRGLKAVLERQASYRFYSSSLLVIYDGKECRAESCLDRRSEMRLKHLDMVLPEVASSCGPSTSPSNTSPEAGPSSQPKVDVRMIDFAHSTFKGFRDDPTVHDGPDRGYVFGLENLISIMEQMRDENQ
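ADP-Glo luminescence measures ADP made by human IP6K1 during a 2 h RT reaction with ATP/IP6 (mix at 1.3 mM/130 uM); top library doses 57.5 and 19.1 uM final.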
Numbers stand for hits; . = inactive; ? = inconclusive; / = no result shown.

SMILES | KDM5B inhibitor | IP6K1 inh
COc1ccccc1-c1cc(C(=O)NCc2cccnc2)c2cnn(C)c2n1 | ? | .
O=C1c2cc(N3CCOCC3)nc(-c3ccc(CO)cc3)c2CN1Cc1ccccc1 | . | .
COc1cc(OC)cc(-c2nc(C3CC(=O)N(c4ccc(OC)c(OC)c4)C3)no2)c1 (stereo unspecified) | 28µM | .
COc1cc(F)cc(-c2cccc(CCOc3cnc4c(ccn4CC(=O)O)c3)c2)c1 | 32µM | .
CCc1noc(-c2ccn3c(CNC(=O)CCCc4ccccc4)nnc3c2)n1 | 7.1µM | .
CN(C)Cc1nnc(C2CCCN(C(=O)c3cccc(N(C)C)c3)C2)n1C (stereo unspecified) | . | .
Cc1ccnc(CC(C)N(C)C(=O)c2cc(-c3cnn(C)c3)nc3ccccc23)c1 (stereo unspecified) | 22µM | .
CN(CCCNC(=O)c1nc2ccccc2c(=O)[nH]1)C(=O)c1ccccc1 | . | /
COc1ccc(CNC(=O)C2CCN(S(=O)(=O)c3cn(C)cn3)CC2)cc1 | . | .
Cc1cn2nc(C(=O)NCc3ccc(Cl)cc3)cc2c(=O)[nH]1 | . | .
C[C@H](C(=O)NCCN1CCOCC1)C1CC[C@@]2(C)Cc3sc(-c4ccccc4)nc3[C@@H](C)[C@@H]2[C@H]1O (stereo partly specified) | 25.1µM | .
COc1ccc([C@H]2C[C@@H](O)[C@@H](O)[C@@H]2NCc2ccc(OC)nc2)cc1 | . | .
O=C(Cc1ccc(F)cc1)NC1CCN(C(=O)c2ccc(-c3cccs3)cc2)CC1 | / | .
O=C(N[C@@H]1CN(c2ncccn2)C[C@H]1CO)c1c(F)cccc1F | ? | .
Cc1ccc(C#N)c(N2CCCC(c3n[nH]c(=O)n3-c3ccccc3)C2)n1 (stereo unspecified) | 32µM | .
O=C(O)C[C@@H]1CCN(S(=O)(=O)c2cccs2)C[C@@H]1CC1=NCCc2ccccc21 | . | .
CN(C)C[C@@H]1CN(c2ncccn2)C[C@H]1NC(=O)c1ccc2[nH]ccc2c1 | 32µM | .
CN1C(=O)N(C)C2(CCN(c3cc(C4CC(O)C4)ncn3)CC2)C1=O (stereo unspecified) | . | .
N#Cc1ccsc1NC(=O)c1ccccc1Cc1ccccc1 | . | /
CCCCn1c(=O)c(C(=O)N2CCN(C(=O)c3ccccc3Cl)CC2)nc2cccnc21 | / | .
O=C1CC2(CCN(C(=O)c3ccccc3)CC2)Oc2ccccc21 | 31.6µM | .
O=C(Cc1cccc(Cl)c1)NC1CCN(c2cc(-c3cccs3)[nH]n2)C1 (stereo unspecified) | 4µM | .
Cc1ccc(C)c(C(=O)NCc2nnc3cc(-c4nc(C5CC5)no4)ccn23)c1 | 14.1µM | .
O=C(Nc1noc2ccccc12)c1ccc(Br)o1 | . | /
Cc1ccc(C#N)c(N2CCC3(CC2)CC(c2ccccc2)C(=O)N3C)n1 (stereo unspecified) | 28µM | .
SMILES | KDM5B inhibitor | IP6K1 inh
O=C(CNC(=O)c1cccc(-c2ccc(C(F)(F)F)cc2)c1)NCc1cccs1 | / | .
CC(=O)Nc1cccc(-c2cc(C(=O)NCc3c(C)cc(C)[nH]c3=O)c3c(c2)N(C(C)C)CCO3)c1 | 28µM | .
Cc1nn(-c2ccccc2)c(C)c1CN(C)C(=O)CNC(=O)c1ccc(Oc2ccccc2)cc1 | . | /
CCCC1c2nccn2CCCN1C(=O)c1occc1C (stereo unspecified) | . | .
O=C1CCN(C(=O)c2ccccc2)CCCC(C(=O)NCCCN2CCCc3ccccc32)CCN1 (stereo unspecified) | ? | .
O=C1CCC2(CCCN(c3ncc(Cl)cc3F)C2)CN1Cc1cccnc1 (stereo unspecified) | 28µM | .
COc1cccc(-c2ccnc(-c3nnc(C)n3C3CCCCC3)c2)c1 | . | .
COc1cccc2cc(S(=O)(=O)N3CCCC(C)C3)c(=O)oc12 (stereo unspecified) | . | /
Cc1nccn1-c1ccc(NC(=O)C2CCCN(c3ncccc3C#N)C2)cc1 (stereo unspecified) | 28µM | .
NNC1CCCC1O (stereo unspecified) | . | /
Cc1cccc(CN2CCNc3cnc(Oc4ccccc4)cc3C2)c1 | ? | .
CCn1cnc2c1c(=O)n(CC(=O)Nc1cc(OC)cc(OC)c1)c(=O)n2Cc1ccccc1 | . | /
CN(C)c1nc(OCC#N)nc(N2CCOCC2)n1 | . | /
Cc1cn2nc(C(=O)N3CCCC3)cc2c(N(C)Cc2ccccc2)n1 | ? | .
CC(C)CCNC(=O)C1(C)CN(S(=O)(=O)c2ccccc2)CC(=O)N1c1ccc2c(c1)OCO2 (stereo unspecified) | . | /
O=C1NCC2(CCCN(C(=O)CCc3nc4ccccc4[nH]c3=O)C2)O1 (stereo unspecified) | 22µM | .

Compound activity as filed in PubChem.
